Compound activity: PubChem BioAssay, The Scripps Research Institute Molecular Screening Center
Compounds with a hit are over-represented: about 4.1% of the library has one in this group of screens.
hcDAF12 agonist: H. contortus DAF-12 activation, primary screen | hit rate 1.4% among 370,000 | HEK293 hcDAF-12 lit1-tk-luc reporter, luminescence; 0% DMSO, 100% Δ7-dafachronic acid | AID 652067 | activation, % at 6.8 µM;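 active = activation above the mean of all tested compounds plus 3 SD, cut at about 5.5% in these data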;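 also: 100% = response to 3 µM Δ7-dafachronic acid high control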
ssDAF-12 act: activates DAF-12 receptor from parasite S. stercoralis | hit rate 1% among 370,000 | activation, % at 6.8 µM | HEK293 ssDAF-12/GRIP1 lit1-tk-luc reporter, luminescence; % of 3 µM dafachronic acid response;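 active = activation above the mean over all tested compounds plus 3 SD, cut at about 0.9% in these data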;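 also: 0% = DMSO-only wells and 100% = 3 µM delta7-dafachronic acid wells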
DAX1 inh-1: inhibitors of human orphan nuclear receptor DAX1 (NR0B1). P51843. HEK293 Gal4-DAX1 luciferase reporter, luminescence. inhibition, % at 6.75 µM. hit rate 0.99% among 340,000. AID 504766;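 active = inhibition above the mean over all tested compounds plus 3 SD, cut at about 4.2% in these data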;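 also: 0% = DAX1-transfected cells with DMSO and 100% = empty-vector control cells with DMSO; inhibition shows as a rise in luminescence from relieved DAX1 repression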
Target sequence (P51843 207-470 limits assumed): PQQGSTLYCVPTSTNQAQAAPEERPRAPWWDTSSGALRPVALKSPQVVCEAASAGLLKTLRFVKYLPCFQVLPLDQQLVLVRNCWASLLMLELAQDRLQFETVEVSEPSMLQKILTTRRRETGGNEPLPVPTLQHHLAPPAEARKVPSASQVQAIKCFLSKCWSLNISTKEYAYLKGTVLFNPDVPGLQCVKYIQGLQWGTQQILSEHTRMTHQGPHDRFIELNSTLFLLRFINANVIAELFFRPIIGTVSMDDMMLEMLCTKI
hgDAF-12 ag: agonists of H. glycines DAF-12 nuclear receptor | hit rate 1.8% among 370,000 | HEK293 GAL4-hgDAF12 UAS-luciferase reporter, agonist luminescence; normalized to butyrate control | AID 687014 | activation, % at 6.8 µM;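 active = activation above a cutoff set at the mean of all screened compounds plus 3 SD, cut at about 10% in these data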;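 also: 0% = DMSO wells and 100% = sodium butyrate wells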
DAX1 inh-2: inhibitors of DAX1 repression of SF-1 activated StAR promoter; HEK293T StAR-luciferase reporter, SF-1/DAX-1 repression relief; inhibition, % at 6.8 µM; hit rate 1.1% among 370,000;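 active = inhibition above the mean over all tested compounds plus 3 SD, cut at about 3.6% in these data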;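 also: 0% = DAX-1 cells with DMSO and 100% = cells lacking DAX-1 with DMSO; higher inhibition means more luminescence from relief of DAX-1 repression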
* marks the source's active call; other numbers are inactive results.

Screening C/C(=N/NC(=O)c1cccs1)c1cccc(NC(=O)C2CC2)c1 returned hcDAF12 agonist 5, ssDAF-12 act 0, DAX1 inh-1 1, hgDAF-12 ag 13* and DAX1 inh-2 4.2*.
Screening Cc1c(C(C)(C(=O)O)c2c(C)n(C)c3ccccc23)c2ccccc2n1C returned hcDAF12 agonist 5.7*, ssDAF-12 act 0, hgDAF-12 ag 3 and DAX1 inh-2 0.
For Cc1cc(=O)nc2c3ccccc3n(C(C)C(=O)NCCN3CCOCC3)n12 (stereo unspecified) the results were hcDAF12 agonist 0, ssDAF-12 act -1, DAX1 inh-1 1, hgDAF-12 ag 2 and DAX1 inh-2 0.
`CCOC(=O)c1c(C)oc2c1c(C(c1ccncc1)N1CCOCC1)c(O)c1ccccc12` (stereo unspecified) gave hcDAF12 agonist 0, ssDAF-12 act 0, hgDAF-12 ag 3 and DAX1 inh-2 0.
`COCCn1c(C)cc(C(=O)COC(=O)C23CC4CC(CC(O)(C4)C2)C3)c1C` gave hcDAF12 agonist 5, ssDAF-12 act 0, DAX1 inh-1 4, hgDAF-12 ag 8 and DAX1 inh-2 4.5*.
`COc1ccc(C(=O)Nc2ccc(CN3CCS(=O)(=O)CC3)cc2)cc1` gave hcDAF12 agonist 0, ssDAF-12 act -2, DAX1 inh-1 4.4*, hgDAF-12 ag -1 and DAX1 inh-2 1.
For Cc1cc(NC(=O)CSc2nc(N)c(NC(=O)c3ccccc3)c(=O)[nH]2)no1 the results were hcDAF12 agonist 2, ssDAF-12 act -2, DAX1 inh-1 -1, hgDAF-12 ag 3 and DAX1 inh-2 1.
For CC(Sc1nnc(-c2ccc(OC(F)F)cc2)o1)C(=O)NCC1CCCO1 (stereo unspecified) the results were hcDAF12 agonist 2, ssDAF-12 act 1.1*, DAX1 inh-1 0, hgDAF-12 ag -2 and DAX1 inh-2 1.
Screening CC(C)Nc1nc(NCCOc2ccccc2)c2sccc2n1 returned hcDAF12 agonist -2, ssDAF-12 act -1, hgDAF-12 ag -2 and DAX1 inh-2 -1.
`COC1=C[C@H](C(=O)NC2CCN(Cc3ccccc3)CC2)C(C)C(c2ccccc2)CC1=O` (stereo partly specified) gave hcDAF12 agonist 0, ssDAF-12 act -1, hgDAF-12 ag 2 and DAX1 inh-2 1.
Screening COc1ccccc1C(CNC(=O)c1cccc(S(=O)(=O)NCc2ccccc2)c1)N(C)C (stereo unspecified) returned hcDAF12 agonist 0, ssDAF-12 act -1, DAX1 inh-1 4.8*, hgDAF-12 ag 0 and DAX1 inh-2 0.
For c1ccc(-c2cc(-c3nnc4sc(Cc5cccs5)nn34)[nH]n2)cc1 the results were hcDAF12 agonist -2, ssDAF-12 act -1, hgDAF-12 ag -1 and DAX1 inh-2 0.
CC(C)(C)c1ccc(C(=O)/C(C#N)=C/c2cccs2)cc1 was read as hcDAF12 agonist 0, ssDAF-12 act -2, DAX1 inh-1 4.6*, hgDAF-12 ag 0 and DAX1 inh-2 0.
Cc1ccc(C(=O)CSc2nnc3ccccn23)c(C)c1 was read as hcDAF12 agonist 5.7*, ssDAF-12 act 0, DAX1 inh-1 1, hgDAF-12 ag 11* and DAX1 inh-2 4.4*.
COc1ccc(-c2c(NC(=O)c3ccco3)n(-c3ccccc3)nc(C)c2=O)cc1 was read as hcDAF12 agonist 1, ssDAF-12 act -1, DAX1 inh-1 4.8*, hgDAF-12 ag -1 and DAX1 inh-2 1.
For CC(CCc1ccccc1)NC(=O)[C@@H]1Cc2ccccc2CN1 (stereo partly specified) the results were hcDAF12 agonist 1, ssDAF-12 act -1, DAX1 inh-1 -1, hgDAF-12 ag 3 and DAX1 inh-2 0.
`CCC(C)N(C(=O)Cn1nnc(-c2ccc(Cl)cc2)n1)C1CCS(=O)(=O)C1` (stereo unspecified) gave hcDAF12 agonist 0, ssDAF-12 act -1, DAX1 inh-1 0, hgDAF-12 ag 2 and DAX1 inh-2 1.
For Cc1cccc(NC(=O)COC(=O)c2ccc3c(c2)OCO3)c1C the results were hcDAF12 agonist 1, ssDAF-12 act 1, DAX1 inh-1 -1, hgDAF-12 ag -1 and DAX1 inh-2 0.
`Cc1noc(C(=O)Nc2cccnc2Cl)c1Cl` gave hcDAF12 agonist 0, ssDAF-12 act 0, DAX1 inh-1 1, hgDAF-12 ag -1 and DAX1 inh-2 0.
For COc1cc(C(=O)Nc2c(C(=O)O)[nH]c3ccc(C)cc23)cc(OC)c1OC the results were hcDAF12 agonist 6.1*, ssDAF-12 act 0, DAX1 inh-1 2, hgDAF-12 ag 5 and DAX1 inh-2 0.
For CC1=C(C(=O)OC2CCCC2)C(c2coc3ccc(C)cc3c2=O)C2=C(CCCC2=O)N1 (stereo unspecified) the results were hcDAF12 agonist 3, ssDAF-12 act 0, DAX1 inh-1 3, hgDAF-12 ag -2 and DAX1 inh-2 0.
`CNc1nnc(-c2ccc(N(C)C)cc2)s1` gave hcDAF12 agonist 4, ssDAF-12 act 0, DAX1 inh-1 -2, hgDAF-12 ag 11* and DAX1 inh-2 5.8*.
`COc1ccccc1-c1nc(NC(C)=O)n[nH]1` gave hcDAF12 agonist 4, ssDAF-12 act 1.8*, hgDAF-12 ag 1 and DAX1 inh-2 0.
Screening Cc1ccc(N2CCC(N3CCN(C)C(CCO)C3)CC2)cc1 (stereo unspecified) returned hcDAF12 agonist 1, ssDAF-12 act -1, DAX1 inh-1 2, hgDAF-12 ag -1 and DAX1 inh-2 0.
CC1=NN(c2nc(-c3ccc(C)cc3)cs2)C(=O)C1N=Nc1ccc2ccccc2c1 (stereo unspecified) was read as hcDAF12 agonist 5.7*, ssDAF-12 act 0, DAX1 inh-1 0, hgDAF-12 ag 5 and DAX1 inh-2 0.
Screening Cc1cccc(N2C(=O)c3cccc4c(N5CCCCC5)c([N+](=O)[O-])cc(c34)C2=O)c1C returned hcDAF12 agonist 2, ssDAF-12 act -1, DAX1 inh-1 -1, hgDAF-12 ag -1 and DAX1 inh-2 0.
COc1ccc(C2=NOC(C(=O)O)C2)cc1 (stereo unspecified) was read as hcDAF12 agonist 5, ssDAF-12 act 1.8*, DAX1 inh-1 0, hgDAF-12 ag 3 and DAX1 inh-2 1.
C=C1C(=O)[C@]23C[C@H]1CC[C@H]2[C@]1(C)[C@@H](O)CC[C@@](C)(C(=O)O)[C@H]1C[C@@H]3O was read as hcDAF12 agonist 0, ssDAF-12 act 0, hgDAF-12 ag -1 and DAX1 inh-2 4.3*.
Screening COc1ccc(CNC(=O)C2CC(C)=C(C)CC2C(=O)O)cc1OC (stereo unspecified) returned hcDAF12 agonist -1, ssDAF-12 act 0, DAX1 inh-1 4.5*, hgDAF-12 ag 1 and DAX1 inh-2 1.
COc1ccc(Cl)cc1N(C(C)=O)c1nc(C)cc(C)c1C#N was read as hcDAF12 agonist 5.9*, ssDAF-12 act -1, DAX1 inh-1 5.1*, hgDAF-12 ag 0 and DAX1 inh-2 0.
`COc1ccccc1CNc1cc(C)ccn1` gave hcDAF12 agonist 0, ssDAF-12 act -1, DAX1 inh-1 2, hgDAF-12 ag -2 and DAX1 inh-2 0.
CCCn1c(=O)n(C)c(=O)c2c(SCC(=O)NCC(c3ccccc3)N(C)C)nc(CC(C)C)nc21 (stereo unspecified) was read as hcDAF12 agonist 0, ssDAF-12 act -1, DAX1 inh-1 2, hgDAF-12 ag 1 and DAX1 inh-2 0.
